Holding throughout (conditions): mRNA level, 48 h; actives raise or lower the signal
Read-out in experiment [1]: Keratin 19 (KRT19), KRT19 (gene 3880)
Briefly: LTEA_HepaRG_KRT19: Life Technologies and Expression Analysis (LTEA) Assay for Keratin 19 (KRT19) using HepaRG (AID 2283512). The procedure, abridged: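 Differentiated human HepaRG cells, plated 48 h, were exposed in duplicate for 48 h in serum-free induction medium to eight half-log concentrations up to 100 uM in 0.5% DMSO. KRT19 mRNA was quantified by qRT-PCR, normalized to ACTB, GAPDH and POLR2A, and fitted bidirectionally versus DMSO.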

Read-out in experiment [2]: JUN Transcription Factor, JUN (gene 3725)
Briefly: LTEA_HepaRG_JUN: Life Technologies and Expression Analysis (LTEA) Assay for JUN Transcription Factor using HepaRG (AID 2283513). The procedure, abridged:
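Gene-expression endpoint: JUN mRNA (qRT-PCR, normalized to three reference genes) in HepaRG cultures treated 48 h with chemicals, duplicate wells, 100 uM maximum with half-log dilutions; bidirectional fitting relative to 0.5% DMSO.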

Read-out in experiment [3]: Lipase C (LIPC), LIPC (gene 3990)
Briefly: LTEA_HepaRG_LIPC: Life Technologies and Expression Analysis (LTEA) Assay for Lipase C (LIPC) using HepaRG (AID 2283514). The procedure, abridged: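 LIPC expression was quantified by qRT-PCR against three housekeeping genes (ACTB, GAPDH, POLR2A). Differentiated human HepaRG cells received eight half-log doses (top 100 uM, 0.5% DMSO) in duplicate for 48 h; fitting bidirectional relative to DMSO.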

Read-out in experiment [4]: Lipoprotein lipase (LPL), LPL (gene 4023)
Put plainly: LTEA_HepaRG_LPL: Life Technologies and Expression Analysis (LTEA) Assay for Lipoprotein lipase (LPL) using HepaRG (AID 2283515). The procedure, abridged:
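LPL transcript levels quantified by TaqMan qRT-PCR against three housekeeping genes after 48 h chemical treatment of HepaRG cells. Eight-point half-log series from 100 uM in 0.5% DMSO, tested in duplicate; bidirectional fitting versus vehicle.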

Read-out in experiment [5]: matrix metalloproteinase-10 (MMP10), MMP10 (gene 4319)
Put plainly: LTEA_HepaRG_MMP10: Life Technologies and Expression Analysis (LTEA) Assay for matrix metalloproteinase-10 (MMP10) using HepaRG (AID 2283517). The procedure, abridged: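 Expression measured by TaqMan qRT-PCR with ACTB/GAPDH/POLR2A normalisation after 48 h chemical exposure of HepaRG cells. Eight half-log concentrations, top 100 uM, 0.5% DMSO vehicle, duplicates; gain or loss fitted against vehicle.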

Read-out in experiment [6]: matrix metalloproteinase-3 (MMP3), MMP3 (gene 4314)
Put plainly: LTEA_HepaRG_MMP3: Life Technologies and Expression Analysis (LTEA) Assay for matrix metalloproteinase-3 (MMP3) using HepaRG (AID 2283519). The procedure, abridged:
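Fluidigm-based TaqMan qRT-PCR, normalized to ACTB, GAPDH and POLR2A and fitted bidirectionally versus 0.5% DMSO, measured transcript levels. Treatment: duplicate 48 h exposures of HepaRG cells, ~100,000/well, to eight half-log concentrations topping at 100 uM.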

Read-out in experiment [7]: Paternally Expressed 10 (PEG10), PEG10 (gene 23089)
Briefly: LTEA_HepaRG_PEG10: Life Technologies and Expression Analysis (LTEA) Assay for Paternally Expressed 10 (PEG10) using HepaRG (AID 2283520).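 On AC50: PEG10 transcript by qRT-PCR normalised to ACTB GAPDH and POLR2A.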 The gist of the method:
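After 48 h exposure of differentiated HepaRG cells (0.5% DMSO vehicle, eight concentrations up to 100 uM, duplicates), PEG10 mRNA was measured by TaqMan qRT-PCR. Values were normalised to endogenous control genes and analysed bidirectionally against vehicle.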

Read-out in experiment [8]: Nuclear factor NF-kappa-B p105 subunit (Homo sapiens) (UniProt P19838)
Briefly: LTEA_HepaRG_NFKB1: Life Technologies and Expression Analysis (LTEA) Assay for Nuclear Factor Kappa B Subunit 1 (NFKB1) using HepaRG (AID 2283521). The gist of the method:
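Differentiated human HepaRG cells were exposed for 48 h in serum-free induction medium to eight concentrations (top 100 uM, half-log steps, 0.5% DMSO), in duplicate. NFKB1 mRNA was measured by TaqMan qRT-PCR, normalized to ACTB/GAPDH/POLR2A, and fitted bidirectionally against DMSO.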

Read-out in experiment [9]: Protein phosphatase 2A (PPP2R4), PTPA (gene 5524)
Briefly: LTEA_HepaRG_PPP2R4: Life Technologies and Expression Analysis (LTEA) Assay for Protein phosphatase 2A (PPP2R4) using HepaRG (AID 2283522). The gist of the method: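 Using HepaRG cultures maintained in 0.5% DMSO, chemicals are tested 48 h at up to 100 uM in duplicate. Induction or suppression of PPP2R4 mRNA, measured by qRT-PCR, is fitted bidirectionally against the vehicle baseline.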

Read-out in experiment [10]: Phosphatase and tensin (PTEN), PTEN (gene 5728)
Briefly: LTEA_HepaRG_PTEN: Life Technologies and Expression Analysis (LTEA) Assay for Phosphatase and tensin (PTEN) using HepaRG (AID 2283523). The procedure, abridged: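 Read-out: TaqMan qRT-PCR of PTEN transcript, normalized to three housekeeping genes, fitted in both directions against 0.5% DMSO. Differentiated human HepaRG cultures received chemicals for 48 h, eight-point half-log series topping at 100 uM.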

Read-out in experiment [11]: solute carrier (SLC22A1), SLC22A1 (gene 6580)
Briefly: LTEA_HepaRG_SLC22A1: Life Technologies and Expression Analysis (LTEA) Assay for solute carrier (SLC22A1) using HepaRG (AID 2283524). The gist of the method:
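Transcript level of SLC22A1 quantified by qRT-PCR (normalized to three housekeeping genes) after 48 h chemical exposure of HepaRG cells, eight concentrations up to 100 µM, half-log steps, 0.5% DMSO vehicle. Gain or loss relative to DMSO fitted bidirectionally.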

Read-out in experiment [12]: Pyruvate Dehydrogenase Kinase 4 (PDK4), PDK4 (gene 5166)
Put plainly: LTEA_HepaRG_PDK4: Life Technologies and Expression Analysis (LTEA) Assay for Pyruvate Dehydrogenase Kinase 4 (PDK4) using HepaRG (AID 2283525). The procedure, abridged: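 Readout is qRT-PCR of PDK4 transcript, normalized to three housekeeping genes, with bidirectional fitting against 0.5% DMSO vehicle. Differentiated HepaRG cells were treated 48 h in serum-free induction medium, duplicate wells, eight-point half-log series topping at 100 uM.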

Read-out in experiment [13]: NAD(P)H dehydrogenase [quinone] 1 (NQO1), NQO1 (gene 1728)
Briefly: LTEA_HepaRG_NQO1: Life Technologies and Expression Analysis (LTEA) Assay for NAD(P)H dehydrogenase [quinone] 1 (NQO1) using HepaRG (AID 2283526). The procedure, abridged: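 In this assay, gene expression is read by qRT-PCR after 48 h exposure of HepaRG cells to eight concentrations (max 100 uM, half-log) in 0.5% DMSO. Each chemical runs in duplicate, and activity is scored relative to vehicle.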

Read-out in experiment [14]: Nuclear factor erythroid 2-related factor 2 (Homo sapiens) (UniProt Q16236)
Briefly: LTEA_HepaRG_NFE2L2: Life Technologies and Expression Analysis (LTEA) Assay for Nuclear factor erythroid 2-related factor 2 (NFE2L2) Transcription Factor using HepaRG (AID 2283527).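 Further: TaqMan qRT-PCR transcript level normalised to ACTB GAPDH and POLR2A housekeeping genes.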 The gist of the method:
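NFE2L2 transcript level was read by qRT-PCR (housekeeping ACTB/GAPDH/POLR2A normalisation) after 48 h chemical treatment of HepaRG in serum-free induction medium. Duplicate 8-point half-log curves, top 100 uM, 0.5% DMSO vehicle; up- or down-regulation fitted against vehicle.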

Read-out in experiment [15]: succinate dehydrogenase complex iron sulfur subunit B (SDHB), SDHB (gene 6390)
Put plainly: LTEA_HepaRG_SDHB: Life Technologies and Expression Analysis (LTEA) Assay for succinate dehydrogenase complex iron sulfur subunit B (SDHB) using HepaRG (AID 2283528). The gist of the method:
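HepaRG, 48 h exposure, 8-pt half-log series from 100 uM in 0.5% DMSO, duplicates. Readout: SDHB mRNA by Fluidigm qRT-PCR vs housekeeping genes; bidirectional fit relative to DMSO.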

Read-out in experiment [16]: Signal transducer and activator of transcription 3 (Homo sapiens) (UniProt P40763)
Put plainly: LTEA_HepaRG_STAT3: Life Technologies and Expression Analysis (LTEA) Assay for Signal transducer and activator of transcription (STAT3) using HepaRG (AID 2283529). The gist of the method: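 STAT3 transcript quantified by qRT-PCR against three housekeeping genes (ACTB, GAPDH, POLR2A), fitted both directions relative to DMSO. HepaRG cultures exposed 48 h to eight half-log concentrations, top 100 uM, 0.5% DMSO, serum-free induction medium.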

Read-out in experiment [17]: solute carrier (SLCO1B1), SLCO1B1 (gene 10599)
Put plainly: LTEA_HepaRG_SLCO1B1: Life Technologies and Expression Analysis (LTEA) Assay for solute carrier (SLCO1B1) using HepaRG (AID 2283530). The procedure, abridged: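 Differentiated human HepaRG cells, plated 48 h, switched to serum-free induction medium and exposed in duplicate for 48 h to 8 half-log concentrations (top 100 uM) in 0.5% DMSO. SLCO1B1 mRNA by TaqMan qRT-PCR, normalized to ACTB/GAPDH/POLR2A.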

Read-out in experiment [18]: sulfotransferase 2A1 (SULT2A1), SULT2A1 (gene 6822)
Put plainly: LTEA_HepaRG_SULT2A1: Life Technologies and Expression Analysis (LTEA) Assay for sulfotransferase 2A1 (SULT2A1) using HepaRG (AID 2283531). The gist of the method: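 Differentiated human HepaRG cells in serum-free induction medium were exposed for 48 h to eight half-log concentrations (top 100 uM, 0.5% DMSO). SULT2A1 mRNA was measured by qRT-PCR, normalized to ACTB, GAPDH and POLR2A, and fitted bidirectionally against DMSO.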

Read-out in experiment [19]: Transforming Growth Factor (TGFA), TGFA (gene 7039)
Put plainly: LTEA_HepaRG_TGFA: Life Technologies and Expression Analysis (LTEA) Assay for Transforming Growth Factor (TGFA) using HepaRG (AID 2283532). The gist of the method:
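TGFA transcript quantified by qRT-PCR (Fluidigm arrays) against three housekeeping genes, after 48 hours chemical treatment of HepaRG cells. Top concentration 100 uM with half-log dilutions, 8 points, duplicates, 0.5% DMSO.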

Read-out in experiment [20]: Transforming Growth Factor (TGFB1), TGFB1 (gene 7040)
Put plainly: LTEA_HepaRG_TGFB1: Life Technologies and Expression Analysis (LTEA) Assay for Transforming Growth Factor (TGFB1) Transporter using HepaRG (AID 2283533). The procedure, abridged: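 Differentiated human HepaRG cells in serum-free induction medium were exposed in duplicate for 48 h to eight concentrations (top 100 uM, half-log steps, 0.5% DMSO). TGFB1 mRNA was quantified by qRT-PCR, normalized to ACTB, GAPDH, POLR2A, and fitted bidirectionally against DMSO.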

SMILES strings stand for the structures. The source made the active and inactive calls. How the source made its calls: active means hit-call score of the fitted dose curve at least 0.9, where 1 is the maximum; inactive means score below 0.9.

Outcome and AC50 data for three molecules are collected here from PubChem BioAssay (EPA / NIEHS).

For orientation: AC50 means the midpoint of the concentration-response curve, whichever way the signal moves.

Nuclear factor NF-kappa-B p105 subunit (Homo sapiens), sequence (P19838 whole entry, looked up): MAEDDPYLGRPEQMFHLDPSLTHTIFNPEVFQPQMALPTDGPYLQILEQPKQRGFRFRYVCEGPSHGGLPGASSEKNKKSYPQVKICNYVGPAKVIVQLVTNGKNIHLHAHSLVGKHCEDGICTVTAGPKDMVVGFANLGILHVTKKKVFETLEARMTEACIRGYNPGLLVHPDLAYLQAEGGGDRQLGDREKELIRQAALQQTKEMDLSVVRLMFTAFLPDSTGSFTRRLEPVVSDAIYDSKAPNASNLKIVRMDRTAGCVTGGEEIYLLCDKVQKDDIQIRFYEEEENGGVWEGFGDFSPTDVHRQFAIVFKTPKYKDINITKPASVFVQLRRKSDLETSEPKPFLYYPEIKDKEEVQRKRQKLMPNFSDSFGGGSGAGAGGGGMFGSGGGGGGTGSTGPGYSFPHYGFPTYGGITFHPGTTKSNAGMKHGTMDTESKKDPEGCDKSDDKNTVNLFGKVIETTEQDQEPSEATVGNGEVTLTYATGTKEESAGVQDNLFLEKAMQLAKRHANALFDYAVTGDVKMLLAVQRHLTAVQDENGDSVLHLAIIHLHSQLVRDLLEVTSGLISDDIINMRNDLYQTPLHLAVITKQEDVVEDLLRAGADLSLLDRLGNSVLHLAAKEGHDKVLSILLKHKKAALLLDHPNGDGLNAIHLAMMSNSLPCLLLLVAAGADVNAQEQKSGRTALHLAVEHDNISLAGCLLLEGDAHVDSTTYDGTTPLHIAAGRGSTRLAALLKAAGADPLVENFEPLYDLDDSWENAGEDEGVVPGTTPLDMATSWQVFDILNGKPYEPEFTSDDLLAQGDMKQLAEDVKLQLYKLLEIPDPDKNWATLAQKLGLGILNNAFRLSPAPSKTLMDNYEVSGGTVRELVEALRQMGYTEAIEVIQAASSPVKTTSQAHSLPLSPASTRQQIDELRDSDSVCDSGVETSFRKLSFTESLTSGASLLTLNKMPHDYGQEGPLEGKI
Nuclear factor erythroid 2-related factor 2 (Homo sapiens), sequence (Q16236 whole entry, looked up): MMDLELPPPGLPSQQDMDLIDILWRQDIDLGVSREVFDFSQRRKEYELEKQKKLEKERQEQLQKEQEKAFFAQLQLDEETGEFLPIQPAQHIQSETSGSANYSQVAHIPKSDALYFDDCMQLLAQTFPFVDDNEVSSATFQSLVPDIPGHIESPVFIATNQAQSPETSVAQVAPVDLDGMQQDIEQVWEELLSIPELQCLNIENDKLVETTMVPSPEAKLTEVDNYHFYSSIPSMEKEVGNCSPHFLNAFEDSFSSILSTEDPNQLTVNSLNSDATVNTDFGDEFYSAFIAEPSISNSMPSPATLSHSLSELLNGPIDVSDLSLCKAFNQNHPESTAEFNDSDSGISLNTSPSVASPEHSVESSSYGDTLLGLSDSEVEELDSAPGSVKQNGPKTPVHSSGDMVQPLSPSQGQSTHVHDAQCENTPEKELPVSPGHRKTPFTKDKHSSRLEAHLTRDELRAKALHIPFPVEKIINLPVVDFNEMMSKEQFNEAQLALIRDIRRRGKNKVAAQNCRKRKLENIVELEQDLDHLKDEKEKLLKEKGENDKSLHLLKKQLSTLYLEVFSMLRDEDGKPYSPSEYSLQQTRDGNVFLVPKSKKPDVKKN
Signal transducer and activator of transcription 3 (Homo sapiens), sequence (P40763 whole entry, looked up): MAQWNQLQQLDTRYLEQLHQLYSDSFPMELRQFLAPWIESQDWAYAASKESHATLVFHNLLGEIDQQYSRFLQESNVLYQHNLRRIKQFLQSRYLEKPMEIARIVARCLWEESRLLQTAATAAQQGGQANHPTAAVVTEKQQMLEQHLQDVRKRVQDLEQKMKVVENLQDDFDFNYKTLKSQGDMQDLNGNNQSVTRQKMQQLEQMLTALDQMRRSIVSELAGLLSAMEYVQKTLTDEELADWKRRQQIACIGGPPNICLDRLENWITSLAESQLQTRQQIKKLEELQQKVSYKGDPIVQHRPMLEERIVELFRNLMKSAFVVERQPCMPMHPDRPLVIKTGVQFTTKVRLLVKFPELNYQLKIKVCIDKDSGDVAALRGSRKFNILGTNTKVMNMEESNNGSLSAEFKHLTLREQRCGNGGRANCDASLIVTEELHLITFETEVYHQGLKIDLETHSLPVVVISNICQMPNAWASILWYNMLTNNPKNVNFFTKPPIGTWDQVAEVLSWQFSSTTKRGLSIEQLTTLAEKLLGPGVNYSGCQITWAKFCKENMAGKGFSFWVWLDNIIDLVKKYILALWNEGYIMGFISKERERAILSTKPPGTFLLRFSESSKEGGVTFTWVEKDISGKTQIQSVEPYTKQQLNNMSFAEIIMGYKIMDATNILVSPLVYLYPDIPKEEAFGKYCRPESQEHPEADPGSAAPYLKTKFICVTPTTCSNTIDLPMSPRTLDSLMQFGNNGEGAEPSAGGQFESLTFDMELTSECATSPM

Take `CC(C)(C)c1ccccc1O`: the molecule was classed as inactive in experiment [1], in experiment [2], in experiment [3], in experiment [4], in experiment [5] and in experiment [6]. The molecule was classed as inactive in experiment [7], in experiment [8], in experiment [9], in experiment [10], in [11] and in [12]. Further, the result in [13], in experiment [14], in experiment [15], in experiment [16], in experiment [17] and in experiment [18] was inactive. The molecule was called inactive in experiment [19] and in experiment [20].

Take `O=C(O)C1(c2ccc3c(c2)OC[C@H](Cc2ccc(-c4ccccc4)cc2)[C@H]3O)CCCC1`: the molecule was classed as inactive in experiment [1], in [3], in [4], in [5], in [6] and in experiment [11]. Further, the outcome in experiment [13], in experiment [14], in [16], in [17], in experiment [18] and in [19] was inactive. The AC50 is 88.4 µM (active) in [2]; 50 µM (active) in [7]; 76 µM (active) in [8]; 80.5 µM (active) in experiment [9]; 91.5 µM (active) in experiment [10]; 11.4 µM (active) in experiment [12]. Moreover, the AC50 is 81.6 µM (active) in [15] and 77.5 µM (active) in experiment [20].

Regarding `Clc1cccc(Cl)c1Cl`, the molecule was classed as inactive in experiment [1], in [2], in experiment [3], in experiment [4], in [5] and in experiment [6]. Also, the call in experiment [7], in experiment [8], in [9], in experiment [10], in experiment [11] and in [12] was inactive. The outcome in experiment [13], in experiment [14], in experiment [15], in [16], in experiment [17] and in experiment [18] was inactive. Further, the outcome in experiment [19] and in [20] was inactive.
